In the supplement of paper PMC7380943:
Counter-ions that a name gives are not always drawn.

Key:
[1] = test system: CLZ3 (HCA2 human fibroblast dual HR-NHEJ reporter); assay: NHEJ repair efficiency (GFP+ cells) relative to control (log10 fold); higher = more non-homologous end joining; conditions: 5 µM; doxycycline 0.5 ug/mL
[2] = test system: CLZ3 (HCA2 human fibroblast dual HR-NHEJ reporter); assay: HR repair efficiency (tdTomato+ cells) relative to control (log10 fold); higher = more homologous recombination; conditions: 5 µM; doxycycline 0.5 ug/mL
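Throughout, for HR repair efficiency (tdTomato+ cells) relative to control: compound given one day before doxycycline, which switches on I-SceI endonuclease expression to create double-strand breaks within the integrated reporter.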
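Throughout, for NHEJ repair efficiency (GFP+ cells) relative to control: compound given one day ahead of doxycycline, which switches on I-SceI endonuclease to cut the chromosomally integrated reporter and create DSBs.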

Row | SMILES | NHEJ repair efficiency (log10) [1] | HR repair efficiency (log10) [2]
1 | C=C(CC[C@@H](C(=O)O)[C@H]1[C@H](O)C[C@@]2(C)C3=C(CC[C@]12C)[C@@]1(C)CC[C@H](OC(C)=O)C(C)(C)[C@@H]1CC3)C(C)C [Pachymic Acid] | -0.118 | 0.0591
2 | COc1cc2c(cc1OC)[C@@H](Cc1ccc(Oc3cc(C[C@@H]4c5cc(OC)c(OC)cc5CCN4C)ccc3O)cc1)N(C)CC2 [Dauricine] | -0.0332 | -0.294
3 | COc1cc(C(=O)OCCCCNC(=N)N)cc(OC)c1O [Leonurine] | -0.042 | 0.0155
4 | O=C(O)[C@H]1O[C@@H](Oc2cc3oc(-c4ccc(O)cc4)cc(=O)c3c(O)c2O)[C@H](O)[C@@H](O)[C@@H]1O [Scutellarin] | -0.122 | 0.0441
5 | COC(=O)C1=CO[C@@H](O[C@@H]2O[C@H](CO)[C@@H](O)[C@H](O)[C@H]2O)[C@H]2[C@@H]1[C@H](O)C[C@]2(C)O [Shanzhiside methylester] | 0.193 | 0.314
6 | Oc1cc(O)c2cc(O)c(-c3ccc(O)c(O)c3)[o+]c2c1 [Cyanidin Chloride] | -0.0642 | 0.00943
7 | C=CCc1ccc(O)c(-c2ccc(O)c(CC=C)c2)c1 [Honokiol] | 0.125 | 0.163
8 | O=C(O)c1cc(O)c2c(c1)C(C1c3cc(CO)cc(O)c3C(=O)c3c(OC4OC(CO)C(O)C(O)C4O)cccc31)c1cccc(OC3OC(CO)C(O)C(O)C3O)c1C2=O (configuration not stated) [Sennoside D] | 0.274 | -0.297
9 | COc1ccc(/C=C/C(=O)O)cc1O [Isoferulic Acid] | -0.101 | 0.0607
10 | OC[C@@H]1O[C@@H](OC[C@H]2O[C@@H](OC/C=C/c3ccccc3)[C@H](O)[C@@H](O)[C@@H]2O)[C@H](O)[C@H]1O [Rosarin] | 0.0801 | 0.118
11 | COc1c2c(cc3c1-c1c(cc4c(c1OC)OCO4)C[C@H](C)[C@H](C)C3)OCO2 [Schisandrin C] | -0.137 | 0.0438
12 | COc1ccc(-c2coc3cc(O)ccc3c2=O)cc1 [Formononetin] | -0.06 | 0.128
13 | Cc1c(O)cc2c(c1O)C(=O)c1ccc(O)c(O)c1C2=O [3-Hydroxymorindone] | -0.105 | 0.0716
14 | O=c1cc(-c2ccccc2)oc2cc(O)c(O)c(O)c12 [Baicalein] | 0.203 | 0.17
15 | COc1c2ccoc2cc2oc(=O)ccc12 [Bergapten] | -0.153 | 0.125
16 | COc1cc([C@H]2OC[C@H]3[C@@H]2CO[C@@H]3c2ccc(O[C@@H]3O[C@H](CO)[C@@H](O)[C@H](O)[C@H]3O)c(OC)c2)ccc1O[C@@H]1O[C@H](CO)[C@@H](O)[C@H](O)[C@H]1O [PinoresinolDiglucoside] | -0.0902 | -0.138
17 | O=Cc1ccc(CO)o1 [5-Hydroxymethylfurfural] | -0.214 | 0.0126
18 | COc1cc(/C=C/C(=O)CC(=O)/C=C/c2ccc(O)c(OC)c2)ccc1O [Curcumin] | 0.317 | -0.113
19 | CC[C@H](CC[C@@H](C)[C@H]1CC[C@H]2[C@@H]3CC=C4C[C@@H](O[C@@H]5O[C@H](CO)[C@@H](O)[C@H](O)[C@H]5O)CC[C@]4(C)[C@H]3CC[C@]12C)C(C)C [Daucosterol] | -0.00976 | 0.0626
20 | Cc1cc(O)cc(O[C@@H]2O[C@H](CO)[C@@H](O)[C@H](O)[C@H]2O)c1 [Orcinol Glucoside] | 0.0229 | -0.0841
21 | OC[C@H]1OC(O)[C@@H](O)[C@@H](O)[C@@H]1O (some centres not stated) [Mannose] | 0.0722 | 0.0481
22 | CC(C)=CCC[C@](C)(O[C@@H]1O[C@H](CO[C@@H]2OC[C@H](O)[C@H](O)[C@H]2O)[C@@H](O)[C@H](O)[C@H]1O)[C@H]1CC[C@]2(C)[C@@H]1[C@H](O)C[C@@H]1[C@@]3(C)CC[C@H](O[C@@H]4O[C@H](CO)[C@@H](O)[C@H](O)[C@H]4O[C@@H]4O[C@H](CO)[C@@H](O)[C@H](O)[C@H]4O)C(C)(C)[C@@H]3CC[C@]12C [Ginsenoside Rb2] | 0.0156 | 0.096
23 | NC(=O)NC1NC(=O)NC1=O (configuration not stated) [Allantoin] | 0.029 | 0.00746
24 | COc1ccc(CCO[C@@H]2O[C@H](CO[C@@H]3OC[C@H](O)[C@H](O)[C@H]3O)[C@@H](OC(=O)/C=C/c3ccc(O)c(OC)c3)[C@H](O[C@@H]3O[C@@H](C)[C@@H](O)[C@@H](O)[C@H]3O)[C@H]2O)cc1O [Angoroside C] | 0.0985 | 0.3
25 | C[C@]1(O)C[C@@H](O)[C@]2(O)C=CO[C@@H](O[C@H]3O[C@H](CO)[C@@H](O)[C@H](O)[C@H]3O)[C@@H]21 [Harpagide] | 0.0851 | -0.126
26 | OC[C@H]1O[C@@H](Oc2cc(O)cc(/C=C/c3ccc(O[C@@H]4O[C@H](CO)[C@@H](O)[C@H](O)[C@H]4O)cc3O)c2)[C@H](O)[C@@H](O)[C@@H]1O [Mulberroside A] | 0.049 | 0.234

Row | SMILES | NHEJ repair efficiency (log10) [1] | HR repair efficiency (log10) [2]
27 | O=c1cc(-c2ccc(O)c(O)c2)oc2cc(O)c([C@@H]3O[C@H](CO)[C@@H](O)[C@H](O)[C@H]3O)c(O)c12 [Isoorientin] | -0.0953 | 0.00986
28 | CC(CCC(OC1OC(COC2OC(CO)C(O)C(O)C2O)C(O)C(O)C1OC1OC(CO)C(O)C(O)C1O)C(C)(C)O)C1CCC2(C)C3CC=C4C(CCC(OC5OC(COC6OC(CO)C(O)C(O)C6O)C(O)C(O)C5O)C4(C)C)C3(C)C(O)CC12C (configuration not stated) [Mogroside Ⅴ] | -0.025 | 0.0038
29 | COC(=O)c1ccc(O)cc1 [Methylparaben] | 0.0529 | 0.0479
30 | O=c1oc2c(O)c(O)cc3c(=O)oc4c(O)c(O)cc1c4c23 [Ellagic acid] | 0.0142 | -0.0224
31 | CC1(C)[C@@H](O)CC[C@]2(C)[C@H]3CC=C4[C@@H]5C[C@@]6(C)C[C@H](OC6=O)[C@]5(C)CC[C@@]4(C)[C@]3(C)CC[C@@H]12 [Wilforlide A] | -0.137 | 0.00171
32 | COc1ccc(-c2oc3cc(OC)c(OC)c(O)c3c(=O)c2OC)cc1O [Vitexicarpin] | -0.0426 | -0.203
33 | C[C@H](CCC(=O)O)[C@H]1CC[C@H]2[C@@H]3CC[C@@H]4C[C@H](O)CC[C@]4(C)[C@H]3C[C@H](O)[C@]12C [Deoxycholic acid] | -0.0363 | 0.0026
34 | O=C(O)c1cc(O)c(O)c(O)c1 [Gallic acid] | 0.0481 | -0.11
35 | COc1cc(O)c2c(=O)c(O[C@@H]3O[C@H](CO)[C@@H](O)[C@H](O)[C@H]3O)c(-c3ccc(O[C@@H]4O[C@H](CO)[C@@H](O)[C@H](O)[C@H]4O)cc3)oc2c1 [Complanatoside] | -0.0413 | -0.0658
36 | COc1ccc(-c2cc(=O)c3c(O)c(OC)c(O)cc3o2)cc1 [Pectolinarigenin] | -0.0149 | -0.0222
37 | Oc1ccc(/C=C/c2cc(O)cc(O)c2)cc1 [Resveratrol] | -0.0132 | 0.0336
38 | COC(=O)C1=CO[C@@H](O[C@@H]2O[C@H](CO)[C@@H](O)[C@H](O)[C@H]2O)[C@@H]2C(CO)=CC[C@H]12 [Geniposide] | -0.0355 | 0.172
39 | C[C@@H]1O[C@@H](O[C@H]2[C@H](O[C@H]3CC[C@@]4(C)[C@@H](CC[C@]5(C)[C@@H]4CC=C4[C@@H]6CC(C)(C)CC[C@]6(C(=O)O)CC[C@]45C)[C@]3(C)CO)OC[C@H](O)[C@@H]2O)[C@H](O)[C@H](O)[C@H]1O [α-Hederin] | -0.0243 | -0.192
40 | COc1ccc(C(=O)O)cc1 [Anisic Acid] | 0.0832 | 0.118
41 | CCCCCCCCCCCCCCCCCC(=O)OC [Methyl Stearate] | -0.0143 | -0.0898
42 | O=c1c(-c2ccc(O)cc2)coc2c([C@@H]3O[C@H](CO)[C@@H](O)[C@H](O)[C@H]3O)c(O)ccc12 [Puerarin] | 0.0163 | 0.038
43 | O=C(O)/C=C/c1ccc(O)c(O)c1 [Caffeic Acid] | 0.0711 | 0.156
44 | CC1(C)CC[C@]2(C(=O)O)CC[C@]3(C)C(=CC[C@@H]4[C@@]5(C)CC[C@H](O)C(C)(C)[C@@H]5CC[C@]43C)[C@@H]2C1 [Oleanolic Acid] | 0.0316 | 0.133
45 | COc1ccc2cc3[n+](cc2c1OC)CCc1cc2c(cc1-3)OCO2 [Berberine hydrochloride] | -0.127 | -0.283
46 | COc1c2c(cc3oc(C)cc(=O)c13)O[C@H](C(C)(C)O)C2 [5-O-Methylvisamminol] | -0.159 | -0.14
47 | CC(/C=C/C=C(\C)C(=O)O[C@@H]1O[C@H](CO[C@@H]2O[C@H](CO)[C@@H](O)[C@H](O)[C@H]2O)[C@@H](O)[C@H](O)[C@H]1O)=C\C=C\C=C(C)\C=C\C=C(/C)C(=O)O[C@@H]1O[C@H](CO[C@@H]2O[C@H](CO)[C@@H](O)[C@H](O)[C@H]2O)[C@@H](O)[C@H](O)[C@H]1O [Crocin] | -0.0374 | 0.0109
48 | CC[C@H](/C=C/[C@@H](C)[C@H]1CC[C@H]2[C@@H]3CC=C4C[C@@H](O)CC[C@]4(C)[C@H]3CC[C@]12C)C(C)C [Stigmasterol] | -0.155 | -0.14
49 | CCOC(=O)/C=C/c1ccc(O)c(O)c1 [Ethyl Caffeate] | 0.0562 | 0.0777
50 | CC(C)=CCC[C@](C)(O[C@@H]1O[C@H](CO[C@@H]2O[C@H](CO)[C@@H](O)[C@H](O)[C@H]2O)[C@@H](O)[C@H](O)[C@H]1O)[C@H]1CC[C@]2(C)[C@@H]1[C@H](O)C[C@@H]1[C@@]3(C)CC[C@H](O[C@@H]4O[C@H](CO)[C@@H](O)[C@H](O)[C@H]4O[C@@H]4O[C@H](CO)[C@@H](O)[C@H](O)[C@H]4O)C(C)(C)[C@@H]3CC[C@]12C [Ginsenoside Rb1] | 0.0709 | 0.217
51 | COc1cc2c(cc1O)C[C@H]1c3cc(O)c(OC)cc3CC[N@@+]1(C)C2 [Phellodendrine] | 0.199 | -0.099
